Measurements from the OligoGym collection.

Each sequence was assayed against EHD3 (assay: pooled miR-30 sensor sort-seq; sequence = guide strand). Conditions: shRNA.
Further: reference of the scale not given here.

Row | Sequence | sensor-assay potency score (higher = more potent)
1 | TTGATGAGGTCGTTGAGCTTGC | 0.159
2 | TTTGTGGGCATCGAAGAGCAGA | -1.26
3 | TGCAAACTCGTCGTCGTCCAGC | -1.01
4 | TTGTCCTTCCCGAACACCGAGG | -1.14
5 | TTGACCAGCTCCTTCTTCTTGT | 0.288
6 | TCGAAGAGCAGAATGATGCGGT | 0.407
7 | TTTCTTGGGATCCACCACCAGG | -1.36
8 | TTCTTCTTGTTGTCCTTCCCGA | -0.7
9 | TAGAAGATCTCGTCGTACATGG | -0.19
10 | AAACTCGTCGTCGTCCAGCATG | -1.38
11 | TTCAGCACCACTCGCATCTTGT | -0.387

What follows are sequences tested against EHMT2 in the same assay as above. Conditions: shRNA.

Row | Sequence | sensor-assay potency score (higher = more potent)
12 | TTCATGGTGGACGTCTCGCAGT | -1.22
13 | TGAGTGGACATCATCACTCATG | -1.27
14 | TTGAGCTTCAGAAGCATCCTCC | 0.398
15 | TTGCTCTGCTGGTCGCTCTGGA | -0.425
16 | TTAGTTGTTCAGTTAGAGCTTC | 0.313
17 | TTACACTCGAAAATCAGCGGAG | -0.173
18 | TAGAGCTTCAACTTCAGACTTG | 0.68
19 | TAGCATGCGGATCACCTCGATG | -1.39
20 | TTCTTCTTGGCCTTGCGCCGGC | -0.437
21 | TTGACGTCCACCTGTCCTGTGC | -0.646
22 | TTGAGTTGAAGCGCAAACCACA | -1.4
23 | ATCCTTGTTGTCTAAGTCGAAG | -1.84
